# Tested on: CSF1R-autoinhibited
# Details: concentration: 1 μM, replicates: in singlicate; n = 1
# 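Also: KINOMEscan kinase panel screen.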
row,SMILES,%Inh
1,CN(C)S(=O)(=O)c1cc(-c2ccc3nccc(-c4cccc(S(N)(=O)=O)c4)c3c2)cnc1N [GSK1669921],0%
2,CCS(=O)(=O)c1ccc(OC)c(Nc2nccc(-c3c(-c4cccc(NC(=O)c5c(F)cccc5F)c4)nn4ncccc34)n2)c1 [GSK326180],0%
3,COc1cc(Nc2nccc(N3CCC(NC(=O)c4cc5ccccc5s4)C3)n2)cc(OC)c1OC (stereo not shown) [GSK1379760],23%
4,Cc1ccc(F)c(C(=O)Nc2cccc(-c3nn4ccccc4c3-c3ccnc(Nc4cccc(F)c4)n3)c2)c1F [GSK361061],0%
5,Clc1ccc(-c2nn3ncccc3c2-c2ccnc(Nc3ccc4c(c3)OCCO4)n2)cc1 [GW829116],0%
6,CCCCc1nn2ncccc2c1-c1ccnc(Nc2ccc(N3CCN(C)CC3)cc2)n1 [GW684941],73%
7,CCn1c(-c2nonc2N)nc2c(C#CC(C)(C)O)ncc(OCCCCN)c21.O=C(O)C(F)(F)F.O=C(O)C(F)(F)F [GSK507274],0%
8,O=C(NC1CCN(c2ccnc(Nc3ccc(F)cc3)n2)C1)c1cc2ccccc2s1 (stereo not shown) [GSK1379716],3%
9,COc1cc2c(cc1OCCN1CCNCC1)ncc1c3ccc(C#N)cc3[nH]c21,98.4%
10,COc1cc(Nc2nccc(N3CCC(NC(=O)Nc4cccc(C(C)=O)c4)C3)n2)cc(OC)c1OC (stereo not shown) [GSK1379753],0%
11,O=C(Nc1cccc(-c2nn3ccccc3c2-c2ccnc(Nc3cccc(C(F)(F)F)c3)n2)c1)c1c(F)cccc1F [GSK292658],0%
12,CN(c1ccc(NC(=O)Nc2cc(C(F)(F)F)ccc2F)cc1)c1ccnc(Nc2ccc(S(N)(=O)=O)cc2)n1 [GW809893],0%
13,Cc1cccc(NC(=O)Nc2ccc(Oc3ncnc4ccn(C)c34)cc2)c1,48%
14,Cl.c1ccc(-c2ccc3c(Nc4ccc5[nH]ccc5c4)ccnc3c2)nc1 [GW440138],36%
15,CN1CCN(CCCNc2nccc(-c3c(-c4ccc(F)cc4)nn4cc(C(F)(F)F)ccc34)n2)CC1 [GW621581],0%
16,C[C@@H](Oc1cc(-n2cnc3cc(-c4ccnc(NCCS(C)(=O)=O)c4)ccc32)sc1C(N)=O)c1ccccc1Cl [GSK907232],1%
17,Cc1cccc(Nc2nc(N[C@H]3CCNC3)ncc2C(N)=O)c1.Cl [GSK2197149],0%
18,CCc1ccc(-c2ccc3c(c2)-c2c(cnn2C)S(=O)(=O)N3C)cc1,9%
19,COc1cc(Nc2ncc3c(C)nc(-c4cc5ccccc5[nH]4)n3n2)cc(OC)c1OC [GW869516],0%

row,SMILES,%Inh
1,Cc1ccc(S(=O)(=O)Nc2ccc(Nc3nccc(Nc4cccc5[nH]ncc45)n3)cc2)cc1 [GSK581271],0%
2,COc1ccc(Nc2nccc(NCCNC(=O)c3cc4ccccc4s3)n2)cc1 [GSK1379896],0%
3,CN1CCN(Cc2cccc(-c3ccc4c(Nc5ccc(Oc6ccccc6)cc5)ccnc4c3)c2)CC1 [GW578342],43%
4,COc1ccc(Nc2nccc(N3CCC(NC(=O)Nc4cccc(OC)c4)C3)n2)cc1 (stereo not shown) [GSK1379742],0%
5,O=C(Nc1n[nH]c2cc(-c3ccoc3)ccc12)C1CC1 [SB-738481],0%
6,Nc1ncnc2c1nc(-c1ccccc1)n2-c1ccccc1 [SKF-97293],22%
7,COc1ccc(CNC(=O)NC2CCN(c3ccnc(Nc4ccc(F)cc4)n3)CC2)cc1 [GSK1379788],19%
8,Cc1occc1-c1ncc(OC[C@@H](N)Cc2c[nH]c3ccccc23)cc1-c1ccc2[nH]nc(C)c2c1.O=C(O)C(F)(F)F [GSK682037],0%
9,c1ccc(-c2n[nH]cc2Nc2ccnc3ccccc23)nc1 [GW694077],29%
10,O=C(Nc1cccc(-c2nn3ncccc3c2-c2ccnc(Nc3ccccc3)n2)c1)c1c(F)cccc1F [GSK198271],17%
11,Nc1n[nH]c2cnc(-c3ccccc3)cc12 [SB-642124],0%
12,CC(=O)Nc1nc2cnc(Nc3cc(NC(=O)c4cccc(C5(C#N)CC5)c4Cl)ccc3C)nc2s1,15%
13,O=C(Nc1n[nH]c2nc(-c3ccc(O)cc3)ccc12)C1CC1 [SB-710363],0%
14,Cn1cc(-c2[nH]c3cc(NC(=O)[C@H](N)C4CCCCC4)cc4c3c2C=NNC4=O)cn1,49%
15,O=C(Nc1cccc(-c2nn3ccccc3c2-c2ccnc(Nc3cccc(F)c3)n2)c1)c1c(F)ccc(F)c1Cl [GSK357952],0%
16,O=C(Nc1ccccc1F)NC1CCN(c2ccnc(Nc3ccc(F)cc3)n2)CC1 [GSK1379800],46%
17,CSc1cccc2c(-c3ccncn3)c(-c3ccc(F)cc3)nn12 [GW514786],21%
18,COc1ccc(-c2coc3ccc(-c4nnc(SCc5ccc(OC)c(C(F)(F)F)c5)o4)cc23)cc1,7%
